Among the data in PubChem BioAssay (EPA / NIEHS) are AC50 and outcome values, retold here.

SMILES strings stand for the structures. “And” between values parts separate entries of the source, which are not always exact repeats. Equal values may be shown once. Records with an inconclusive call do not appear. Some structures have more than one record in an assay (separate samples or runs), and their calls can disagree. The source made the active and inactive calls. How the source made its calls: active means hit-call score of the fitted dose curve at least 0.9, where 1 is the maximum; inconclusive means response in the unintended direction; inactive means score below 0.9.

Sequence of Cellular tumor antigen p53 (Homo sapiens) (P04637 whole entry, looked up): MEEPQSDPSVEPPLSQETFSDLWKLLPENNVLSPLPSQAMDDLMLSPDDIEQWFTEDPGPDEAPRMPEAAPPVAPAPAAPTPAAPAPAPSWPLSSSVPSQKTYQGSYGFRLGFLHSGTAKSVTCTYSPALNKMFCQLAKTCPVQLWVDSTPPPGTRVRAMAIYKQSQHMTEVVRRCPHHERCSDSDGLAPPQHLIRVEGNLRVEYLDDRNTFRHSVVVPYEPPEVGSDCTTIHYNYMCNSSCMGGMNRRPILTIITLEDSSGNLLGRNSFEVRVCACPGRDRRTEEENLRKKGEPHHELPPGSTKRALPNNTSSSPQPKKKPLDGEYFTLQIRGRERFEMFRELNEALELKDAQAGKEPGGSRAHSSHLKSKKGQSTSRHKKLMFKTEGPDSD

In the first experiment the target is Cellular tumor antigen p53 (Homo sapiens) (UniProt P04637). In words: TOX21_p53_BLA_p4_ratio: Tox21 HCT-116 p53 Agonism Beta-lactamase Assay, Ratio, Phase 4 (AID 2283601). The gist of the method:
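HCT116 cells carrying an inducible beta-lactamase reporter were plated at 4000 cells/well, rested 5 h, then exposed to compounds in DMSO (217-fold dilution) for 16 h at 37C. CCF4-AM substrate was loaded 2 h at room temperature; 460/530 nm emission ratio scored gain-of-signal versus DMSO.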
For the compound `CCc1cc(C2=C(C(=O)O)N(c3ccccc3C(F)(F)F)S(=O)(=O)c3ccccc32)cc2c1OCO2`, the AC50 (usually the midpoint of the concentration-response curve, whichever way the signal moves) is 75.1 µM (active).
For `CC(=O)S[C@H](C(=O)N[C@H]1Cc2ccccc2[C@H]2CCC[C@@H](C(=O)O)N2C1=O)C(C)C`, the result was inactive.
For the compound `O=C1c2c(O)cccc2Cc2cccc(O)c21`, the outcome was inactive.
Regarding `NC(=Nc1ccccc1)Nc1ccccc1`, the outcome was inactive.
Take `COC(=O)CCC(=O)OC`: the outcome was inactive.
Consider `CN(C)C(=O)NC1(c2ccccc2)CCN(CCC[C@]2(c3ccc(Cl)c(Cl)c3)CCCN(C(=O)c3ccccc3)C2)CC1`, for which the result was inactive.
On to `Oc1ccccc1O`, for which the AC50 is 73.5 µM (active) and the outcome was inactive.
On to `CCCCC(CC)CO` (configuration not stated), for which the result was inactive.
For `Cc1c(C)c2c(c(C)c1O)CCC(C)(COc1ccc(CC3SC(=O)NC3=O)cc1)O2` (configuration not stated), the AC50 was 76 µM (active) and 35.5 µM (active).
Take `CCCC[C@H]1CN(CC2CCOCC2)C(=O)OC12CCN(C1(C)CCN(C(=O)c3c(C)ncnc3C)CC1)CC2`: the outcome was inactive.
On to `CCCCc1nc2cccnc2n1Cc1ccc(-c2ccccc2-c2nnn[nH]2)cc1`, for which the result was inactive.
Consider `Oc1ccc(O)cc1`, for which the outcome was inactive.
Regarding `CCCCCCC(CCCCCCCCCCC(=O)OCC(COC(C)=O)OC(C)=O)OC(C)=O` (configuration not stated), the result was inactive.
On the same count and under the same terms, the entry for `O=C(O)CN(CC(=O)O)CC(=O)O` is “inactive”; for `S=c1[nH]c2ccccc2s1` it is “inactive”.
As to `CS(=O)(=O)c1ccc([C@@H](C[C@H]2CCC(=O)C2)C(=O)Nc2cnccn2)cc1Cl`, the result was inactive.
Turning to `CCc1nc(N)nc(N)c1-c1ccc(Cl)cc1`, the AC50 was 47.9 µM (active) and the outcome was inactive.
Take `COC(=O)[C@H]1[C@H]2C[C@@H]3c4[nH]c5cc(OC)ccc5c4CCN3C[C@H]2C[C@@H](OC(=O)c2cc(OC)c(OC)c(OC)c2)[C@@H]1OC`: the outcome was inactive.
`CCOCCOCCO`: the outcome was inactive.
Take `CN(C)CCCN(C)CCCN(C)C`: the result was inactive.
`O=[Si]=O`: the result was inactive.
Still for that read-out and setting: the entry for `CCC(C)N(C)C(=O)c1cc2ccccc2c(-c2ccccc2Cl)n1` (configuration not stated) is “inactive”.
With `O=C(O)c1[nH]n(-c2ccc(S(=O)(=O)O)cc2)c(=O)c1N=Nc1ccc(S(=O)(=O)O)cc1`, the AC50 is 6.18e-05 µM (active).
For `CN(C)CCCN1c2ccccc2Sc2ccc(Cl)cc21`, the AC50 was 20.6 µM (active) and the outcome was inactive.
In the case of `COC(=O)CCCC(=O)OC`, the outcome was inactive.
Same read-out and setting: the entry for `CC1(C)C(=O)NC(=O)N1CO` is “inactive”.
For the compound `Cc1ccc(C(C)(C)C)c(O)c1`, the AC50 was 69 µM (active) and the result was inactive.
Take `CCCCCCCCCCCCCCOS(=O)(=O)O`: the AC50 is 78.4 µM (active).
On to `COc1ccc(OC(F)(F)F)cc1CN[C@H]1CCCN[C@H]1c1ccccc1`, for which the AC50 is 82.3 µM (active).

Test system in the next experiment: not listed separately
In words: Tanguay_ZF_120hpf_MORT_legacy: (Legacy) Oregon State University Tanguay Lab 120 Hour Post-fertilization zebrafish Assay for Mortality (AID 2283633).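 On AC50: fitted as increase in binary mortality versus DMSO negative control.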 In a few lines:
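Dechorionated Tropical 5D wild-type zebrafish embryos, one per well from 6 hpf, were statically exposed at 28C in the dark until 120 hpf (0.64% DMSO final). Mortality was scored as present/absent by brightfield microscopy, fitted positively versus DMSO.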
Turning to `CCc1cc(C2=C(C(=O)O)N(c3ccccc3C(F)(F)F)S(=O)(=O)c3ccccc32)cc2c1OCO2`, the compound was classed as inactive.
Turning to `CC(=O)S[C@H](C(=O)N[C@H]1Cc2ccccc2[C@H]2CCC[C@@H](C(=O)O)N2C1=O)C(C)C`, the result was inactive.
On the same count and under the same terms, the entry for `O=C1c2c(O)cccc2Cc2cccc(O)c21` is “inactive”; for `NC(=Nc1ccccc1)Nc1ccccc1` it is “inactive”.
As for `COC(=O)CCC(=O)OC`, the result was inactive.
Turning to `CN(C)C(=O)NC1(c2ccccc2)CCN(CCC[C@]2(c3ccc(Cl)c(Cl)c3)CCCN(C(=O)c3ccccc3)C2)CC1`, the compound was classed as inactive.
Still for that read-out and setting: the entry for `Oc1ccccc1O` is “inactive”.
As for `CCCCC(CC)CO` (configuration not stated), the call was inactive.
As for `Cc1c(C)c2c(c(C)c1O)CCC(C)(COc1ccc(CC3SC(=O)NC3=O)cc1)O2` (configuration not stated), the call was inactive.
With `CCCC[C@H]1CN(CC2CCOCC2)C(=O)OC12CCN(C1(C)CCN(C(=O)c3c(C)ncnc3C)CC1)CC2`, the compound was called inactive.
On the same count and under the same terms, the entry for `CCCCc1nc2cccnc2n1Cc1ccc(-c2ccccc2-c2nnn[nH]2)cc1` is “inactive”.
On to `Oc1ccc(O)cc1`, for which the AC50 was 1.77 µM (active).
As to `CCCCCCC(CCCCCCCCCCC(=O)OCC(COC(C)=O)OC(C)=O)OC(C)=O` (configuration not stated), the result was inactive.
On to `O=C(O)CN(CC(=O)O)CC(=O)O`, for which the call was inactive.
As to `S=c1[nH]c2ccccc2s1`, the result was inactive.
In the case of `CS(=O)(=O)c1ccc([C@@H](C[C@H]2CCC(=O)C2)C(=O)Nc2cnccn2)cc1Cl`, the compound was called inactive.
As for `CCc1nc(N)nc(N)c1-c1ccc(Cl)cc1`, the call was inactive.
Same read-out and setting: the entry for `COC(=O)[C@H]1[C@H]2C[C@@H]3c4[nH]c5cc(OC)ccc5c4CCN3C[C@H]2C[C@@H](OC(=O)c2cc(OC)c(OC)c(OC)c2)[C@@H]1OC` is “inactive”; for `CCOCCOCCO` it is “inactive”.
Consider `CN(C)CCCN(C)CCCN(C)C`, for which the compound was classed as inactive.
For the compound `O=[Si]=O`, the result was inactive.
On to `CCC(C)N(C)C(=O)c1cc2ccccc2c(-c2ccccc2Cl)n1` (configuration not stated), for which the result was inactive.
With `O=C(O)c1[nH]n(-c2ccc(S(=O)(=O)O)cc2)c(=O)c1N=Nc1ccc(S(=O)(=O)O)cc1`, the result was inactive.
In the case of `CN(C)CCCN1c2ccccc2Sc2ccc(Cl)cc21`, the AC50 is 16.3 µM (active).
`COC(=O)CCCC(=O)OC`: the call was inactive.
Turning to `CC1(C)C(=O)NC(=O)N1CO`, the compound was called inactive.
In the case of `Cc1ccc(C(C)(C)C)c(O)c1`, the compound was classed as inactive.
For the compound `CCCCCCCCCCCCCCOS(=O)(=O)O`, the AC50 was 27.8 µM (active).
For the compound `COc1ccc(OC(F)(F)F)cc1CN[C@H]1CCCN[C@H]1c1ccccc1`, the concentration at half-maximal activity (AC50) is 25 µM (active).
